Experimental data published in PubChem BioAssay (NCATS).
Inconclusive results are not listed. Active and inactive are the calls of the source. Unless noted, calls come from the whole dose curve; as a rule, active = well fitted curve in the direction sought with a large enough effect; inconclusive = small, poorly fitted or top-dose-only effect, or another doubt; inactive = no such curve, though single readings can be large; an effect the other way counts as inactive or inconclusive.

Tests used:
[1] = AP1 Signaling Pathway (AID 357; active = well fitted curve in either direction with a large enough effect, not every such curve was filed as active;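 note: ME-180 reporter cells stimulated with EGF at its EC50 level; % is set by controls: 0 for no effect and ±100 for the full control effect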); details: ME-180 AP-1-bla reporter, EGF-induced, beta-lactamase ratio, 5 h; at 7.69 µM (top of the series) unless noted
Summary of the method: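 Cells are seeded overnight, exposed to compound titrations and an EC50 level of EGF for 5 hours at 37 °C, then loaded with CCF4 dye for 2.5 hours. Beta-lactamase activity under the AP-1 element is read as a blue/green ratio.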

[2] = biological target: Cytochrome P450 1A2 (Homo sapiens) (UniProt P05177); test: p450-cyp1a2 (AID 410; calls by dose curve; note: potency is the fitted concentration of half-maximal effect)
Summary of the method: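 Luminescent readout of luciferin formed from Luciferin-ME by human CYP1A2; data normalized against complete inhibition by 57 uM furafylline. Enzyme 20nM, substrate 100uM at Km, 100mM KPO4 buffer, 60 min reaction at room temperature.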

[3] = NFAT Signaling Pathway (AID 444; active = well fitted curve in either direction with a large enough effect, not every such curve was filed as active;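 note: carbachol stimulus at about its EC50 of 1 µM final; % is set by controls: 0 for no effect and ±100 for the full control effect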); details: Jurkat NFAT-bla M1, carbachol, beta-lactamase ratio, 5 h; at 7.69 µM (top of the series) unless noted
Summary of the method: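 Jurkat cells carrying an NFAT-driven β-lactamase reporter and co-transfected muscarinic M1 receptor were treated with compound plus carbachol (1 uM final, an EC50 level) for 5 h at 37 °C. CCF4 loading followed for 1 h at RT; 460/530 nm ratio gave %activity.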

[4] = Stat Signaling Pathway (AID 446; active = well fitted curve in either direction with a large enough effect, not every such curve was filed as active;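 note: ME-180 cervical cancer cells given 40 pM IL-6 alongside compound; SIE-controlled beta-lactamase reporter measured as 460/530 nm FRET emission ratio; % is set by controls: 0 for no effect and ±100 for the full control effect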); details: ME-180 SIE beta-lactamase reporter, IL-6 stimulated, 5 h; at 7.69 µM (top of the series) unless noted
Summary of the method: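 ME-180 SIE-bla cells; overnight plating; cpd + IL-6 40 pM, 5 h, 37 C; LiveBLAzer 2.5 h RT; 460/530 nm emission ratio. Normalized to 300 pM IL-6 and 125 nM JAK inhibitor controls.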

[5] = biological target: Glucocorticoid receptor (Homo sapiens) (UniProt P04150); test: GR-GFP Redistribution (AID 450;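 active = compounds whose dose series gives a full or clear partial fitted curve of increased nuclear translocation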; note: potency is the fitted concentration of half-maximal effect); details: U2OS GR-GFP nuclear translocation, laser cytometry, 2 h
[6] = biological target: Mitogen-activated protein kinase 10 (Mus musculus) (UniProt Q61831); test: JNK3 AlphaScreen Assay (AID 530; active = well fitted curve in either direction with a large enough effect, not every such curve was filed as active;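 note: kinase came from lysate of stimulated human HepG2 cells; signal reports phosphorylation of biotinylated GST-cJun 1-79 at Ser73 with 10 µM ATP; % is set by controls: 0 for no effect and ±100 for the full control effect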)
Summary of the method: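 Inhibitors reduce antibody binding to phosphorylated biotin-cJun, lowering AlphaScreen luminescence. Lysates from HepG2 cells pre-activated by IL-1beta plus TNF-alpha supplied JNK3; compounds were titrated.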

[7] = biological target: 3',5'-cyclic-AMP phosphodiesterase 4B (Homo sapiens) (UniProt Q07343); test: qHTS Assay for Inhibitors of PDE-IV (AID 607; active = well fitted activation curve with a large enough effect in the main read-out, with a control signal flat, not every such curve was filed as active; note: % of control where 0% means no effect)
Summary of the method: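 ACTOne HEK293 cells carry a modified cAMP-gated CNG channel and express endogenous PDE4; plated 1000 cells/well, compounds up to 22.9 uM final. Membrane-potential dye fluorescence (ex 535/em 590) was read; parental cells received 10 uM forskolin + 100 uM RO 20-1724.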

[8] = biological target: Guanine nucleotide-binding protein G(i) subunit alpha-1 (Homo sapiens) (UniProt P63096); test: qHTS Assay for Inhibitors of RGS12 GoLoco Motif Activity (Green Fluorophore) (AID 879);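 note: 0% = labeled peptide with Gαi1 and full inhibition = labeled peptide alone without protein; negative values mean loss of peptide binding seen as reduced polarization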
Summary of the method: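 Fluorescence polarization assay: 50 nM Gαi1 with 10 nM FITC-labeled RGS12 GoLoco peptide in 10 mM Tris pH 7.5, 150 mM NaCl, 0.1 mM GDP, 0.05% NP40, 10 min at room temperature with compound.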

[9] = biological target: Cytochrome P450 2C9 (Homo sapiens) (UniProt P11712); test: qHTS Assay for Inhibitors and Substrates of Cytochrome P450 2C9 (AID 883); note: potency is the fitted concentration of half-maximal effect; nearly all actives have a fitted effect of over 60% in size
Summary of the method: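 A luminogenic readout tracked human CYP2C9 (10nM) converting deoxyluciferin (100uM, at KM) in 25mM KPO4 during 60 min at 37C with regenerated NADPH. Values normalized to 57uM sulphaphenazole as complete inhibition.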

[10] = biological target: Cytochrome P450 3A4 (Homo sapiens) (UniProt P08684); test: qHTS Assay for Activators of Cytochrome P450 3A4 (AID 885); note: nearly all actives have a fitted effect of over 65% in size
Summary of the method: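 20nM CYP3A4 + 25uM Luciferin-PPXE (=KM), 200mM KPO4; cpd 10 min RT; NADPH regen, 60 min RT; stop w/ detection buffer, 20 min; luminescence. Normalized to 57 uM ketoconazole.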

[11] = biological target: Muscarinic acetylcholine receptor M1 (Rattus norvegicus) (UniProt P08482); test: qHTS Assay for Antagonists of Acetylcholine Muscarinic M1 Receptor: Measurement of IP-One Response (AID 944); note: nearly all actives have a fitted effect of over 75% in size; note: potency is the fitted concentration of half-maximal effect
Summary of the method: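 M1-CHO (rat), 2000 cells/well, overnight recovery; cpd 10 min; carbachol EC80 (200 nM), 30 min, HEPES buffer + 50 mM LiCl pH 7.4; IP-One HTRF, Ex 337, Em 620/665 nm.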

[12] = biological target: Pyruvate kinase (Leishmania mexicana) (UniProt Q27686); test: qHTS Validation Assay for Inhibitors of Leishmania Mexicana Pyruvate Kinase (AID 945);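 note: 0% = DMSO only neutral control wells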
Summary of the method: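 Pyruvate kinase activity of E451W LmPYK (0.2 nM) was followed as ATP output after 1 h at room temperature with 0.5 mM PEP and 0.1 mM ADP, detected by PKLight luminescence.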

[13] = biological target: Pyruvate kinase PKM (Homo sapiens) (UniProt P14618); test: qHTS Assay for Activators of Human Muscle Pyruvate Kinase (AID 954; active = well fitted curve in the direction sought with a large enough effect, not every such curve was filed as active;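 note: 0% = uninhibited enzyme and -100% = no enzyme or full thiadiazolimine inhibition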)
Summary of the method: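 Luminescence from a luciferase ATP-detection/stop reagent reported PKM2 activity. Reactions contained 0.1 nM purified human enzyme, 0.5 mM PEP, 0.1 mM ADP and 7 mM MgCl2 at pH 7.2, run 1 h at RT.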

[14] = biological target: Alpha-galactosidase (Coffea arabica) (UniProt Q42656); test: Counterscreen for Glucocerebrosidase Inhibitors: qHTS Assay for Coffee Bean alpha-Galactosidase at pH 4.5 (AID 957);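 note: plate controls were enzyme alone for no effect and no enzyme for full effect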
Summary of the method: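 Coffee bean alpha-galactosidase 2 nM, substrate 4-MU-alpha-Gal 80 uM, pH 4.5 citrate/Tween-20, 20 min RT. Cpd titration 0.7 nM–77 uM. Stop pH 10, fluorescence 365/440 nm; Hill-equation AC50.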

[15] = biological target: Alpha-galactosidase A (Homo sapiens) (UniProt P06280); test: Counterscreen for Glucocerebrosidase Inhibitors: qHTS Assay for Human alpha-Galactosidase at pH 4.5 (AID 992); note: 0% is about no effect
Summary of the method: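 Enzyme at 2 nM final was combined with compound (0.7 nM to 77 uM) and 80 uM 4-methylumbelliferyl alpha-D-galactopyranoside in 50 mM citric acid, 0.005% Tween-20, pH 4.5. After 20 min at room temperature, fluorescence was read (Ex 365/Em 440 nm); AC50 came from Hill fits.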

[16] = biological target: alpha-glucosidase (Oryza sativa, rice) (UniProt Q653V4); test: Counterscreen for Glucocerebrosidase Inhibitors: qHTS Assay for Rice alpha-Glucosidase at pH 5.0 (AID 997);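 note: 0% = full activity with enzyme and -100% = basal without enzyme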
Summary of the method: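 Rice alpha-glucosidase (4 nM final) with 400 uM 4-methylumbelliferyl-alpha-D-glucopyranoside in citrate buffer pH 5.0, 20 min at room temperature, stopped at pH 10; fluorescence 365/440 nm, compounds 0.7 nM–77 uM, AC50 from Hill fits.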

[17] = biological target: Alpha-galactosidase (Coffea arabica) (UniProt Q42656); test: Counterscreen for Glucocerebrosidase Inhibitors: qHTS Assay for Coffee Bean alpha-Galactosidase at pH 5.9 (AID 998);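 note: plate controls were uninhibited enzyme for no effect and no-enzyme basal signal for full effect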
Summary of the method: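 Green coffee bean enzyme (2 nM final) was incubated with compounds (0.7 nM–77 uM) and 4-methylumbelliferyl alpha-D-galactopyranoside (80 uM) in citrate buffer pH 5.9, 20 min at room temperature. High-pH stop; fluorescence 365/440 nm; AC50 from Hill fits.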

[18] = biological target: Glucocorticoid receptor (Homo sapiens) (UniProt P04150); test: GR-EFC Redistribution (AID 451; calls by dose curve; note: potency is the fitted concentration of half-maximal effect); details: CHO-K1 GR-EFC translocation, beta-gal luminescence, 2 h
Summary of the method: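 CHO-K1 cells stably expressing nuclear-localized β-gal enzyme acceptor and GR fused C-terminally to the enzyme donor fragment; ligand-driven nuclear translocation restores β-gal by complementation. Compounds titrated up to 46 uM final, 2 h at 37 °C; luminescence read.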

[19] = qHTS Assay for Identification of Small Molecule Antagonists for NFkB Signaling Pathway (AID 895; active = well fitted inhibition curve with a large enough effect in the signal ratio, with a control signal flat, not every such curve was filed as active; the % refers to the signal ratio; note: % is set by controls: 0 for no effect and ±100 for the full control effect)
Summary of the method: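 NFkB-bla ME-180 cervical carcinoma cells with beta-lactamase reporter under NFkB response element; compounds added, then TNF alpha at 10 pM final (EC50), 5 h at 37 C. LiveBLAzer substrate 2 h, room temperature; emission 460/530 nm at 405 nm excitation.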

[20] = qHTS Assay for Identification of Small Molecule Agonists for Thrombopoietin (TPO) Signaling Pathway (AID 917); note: % is set by controls: 0 for no effect and ±100 for the full control effect
Summary of the method: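 Activators of TPO signaling were sought in murine Ba/F3 cells transfected with the human receptor, using a luciferase gene driven by the Glycoprotein IIb promoter; 24-hr compound exposure at 37 C alongside 26 pM TPO, in IL-3-free medium.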

[21] = biological target: Muscarinic acetylcholine receptor M1 (Rattus norvegicus) (UniProt P08482); test: qHTS Assay for Antagonists of Acetylcholine Muscarinic M1 Receptor: Kinetic Measurement of Intracellular Calcium Response (AID 943); note: nearly all actives have a fitted effect of over 75% in size; note: potency is the fitted concentration of half-maximal effect;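 for activity change, negative = inhibition: Fluo-4 calcium signal as peak divided by basal fluorescence over 4 min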
Summary of the method: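 Rat M1-CHO cells, 2000/well, overnight → Fluo-4 no-wash dye with probenecid, 1 h 37C → compound 10 min, room temp → basal read 6 s → carbachol EC80 (100 nM) → 4 min kinetic read; peak/basal.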

Alpha-galactosidase A (Homo sapiens), sequence (P06280 whole entry, looked up): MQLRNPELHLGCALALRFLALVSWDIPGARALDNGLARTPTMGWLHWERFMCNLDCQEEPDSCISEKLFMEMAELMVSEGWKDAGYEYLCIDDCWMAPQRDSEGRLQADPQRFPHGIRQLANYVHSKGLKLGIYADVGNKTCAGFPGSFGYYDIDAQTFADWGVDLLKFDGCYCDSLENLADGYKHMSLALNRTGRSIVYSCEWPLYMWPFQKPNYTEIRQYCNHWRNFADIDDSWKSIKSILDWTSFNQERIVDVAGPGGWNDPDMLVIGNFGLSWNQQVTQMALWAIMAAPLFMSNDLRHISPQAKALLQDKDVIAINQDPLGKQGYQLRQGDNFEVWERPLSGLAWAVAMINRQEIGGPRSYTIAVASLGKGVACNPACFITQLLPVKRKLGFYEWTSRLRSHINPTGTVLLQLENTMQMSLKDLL
Guanine nucleotide-binding protein G(i) subunit alpha-1 (Homo sapiens), sequence (P63096 whole entry, looked up): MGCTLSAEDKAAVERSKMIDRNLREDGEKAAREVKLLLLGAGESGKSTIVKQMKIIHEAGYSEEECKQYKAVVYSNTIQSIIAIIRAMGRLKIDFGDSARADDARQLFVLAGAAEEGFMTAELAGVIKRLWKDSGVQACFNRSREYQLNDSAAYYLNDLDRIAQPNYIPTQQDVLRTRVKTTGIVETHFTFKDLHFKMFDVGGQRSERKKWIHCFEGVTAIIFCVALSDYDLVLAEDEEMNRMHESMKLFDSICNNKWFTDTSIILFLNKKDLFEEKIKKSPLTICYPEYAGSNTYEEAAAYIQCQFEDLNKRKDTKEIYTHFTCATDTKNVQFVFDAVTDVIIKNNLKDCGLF
Pyruvate kinase PKM (Homo sapiens), sequence (P14618 whole entry, looked up): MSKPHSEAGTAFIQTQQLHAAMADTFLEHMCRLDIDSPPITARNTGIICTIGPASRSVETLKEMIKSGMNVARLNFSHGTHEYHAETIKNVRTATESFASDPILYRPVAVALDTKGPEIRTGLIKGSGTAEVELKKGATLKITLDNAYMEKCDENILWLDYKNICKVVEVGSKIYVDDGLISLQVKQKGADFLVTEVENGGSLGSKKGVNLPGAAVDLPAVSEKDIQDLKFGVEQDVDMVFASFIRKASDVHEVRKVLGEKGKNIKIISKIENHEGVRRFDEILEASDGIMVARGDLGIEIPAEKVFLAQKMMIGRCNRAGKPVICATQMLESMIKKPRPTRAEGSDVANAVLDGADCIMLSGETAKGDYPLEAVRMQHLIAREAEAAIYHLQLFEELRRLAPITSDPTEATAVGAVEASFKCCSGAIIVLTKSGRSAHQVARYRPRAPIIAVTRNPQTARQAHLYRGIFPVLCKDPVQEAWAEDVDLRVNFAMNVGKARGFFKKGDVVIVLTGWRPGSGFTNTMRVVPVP
Alpha-galactosidase (Coffea arabica), sequence (Q42656 whole entry, looked up): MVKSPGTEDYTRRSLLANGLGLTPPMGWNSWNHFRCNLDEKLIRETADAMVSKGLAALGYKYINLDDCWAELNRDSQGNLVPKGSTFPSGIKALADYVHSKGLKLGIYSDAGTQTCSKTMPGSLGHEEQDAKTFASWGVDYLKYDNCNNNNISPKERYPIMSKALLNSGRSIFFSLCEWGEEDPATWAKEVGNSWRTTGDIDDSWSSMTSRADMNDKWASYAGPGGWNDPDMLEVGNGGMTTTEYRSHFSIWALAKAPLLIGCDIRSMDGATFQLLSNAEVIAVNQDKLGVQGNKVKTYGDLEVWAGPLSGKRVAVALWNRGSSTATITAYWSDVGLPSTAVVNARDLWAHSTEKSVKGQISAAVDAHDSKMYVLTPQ
Muscarinic acetylcholine receptor M1 (Rattus norvegicus), sequence (P08482 whole entry, looked up): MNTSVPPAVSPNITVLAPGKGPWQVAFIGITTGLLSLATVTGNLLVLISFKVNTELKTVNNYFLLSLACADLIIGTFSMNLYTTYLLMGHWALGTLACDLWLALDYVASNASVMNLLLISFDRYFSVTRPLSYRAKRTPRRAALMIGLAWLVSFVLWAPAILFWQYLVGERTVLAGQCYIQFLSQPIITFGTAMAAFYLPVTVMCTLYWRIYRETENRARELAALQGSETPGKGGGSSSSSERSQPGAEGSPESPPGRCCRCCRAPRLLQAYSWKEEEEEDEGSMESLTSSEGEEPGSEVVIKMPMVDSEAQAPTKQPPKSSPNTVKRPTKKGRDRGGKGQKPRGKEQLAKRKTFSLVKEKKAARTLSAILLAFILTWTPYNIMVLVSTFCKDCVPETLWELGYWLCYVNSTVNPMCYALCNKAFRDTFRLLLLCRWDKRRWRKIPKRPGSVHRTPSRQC
Glucocorticoid receptor (Homo sapiens), sequence (P04150 whole entry, looked up, the tested form may be a part): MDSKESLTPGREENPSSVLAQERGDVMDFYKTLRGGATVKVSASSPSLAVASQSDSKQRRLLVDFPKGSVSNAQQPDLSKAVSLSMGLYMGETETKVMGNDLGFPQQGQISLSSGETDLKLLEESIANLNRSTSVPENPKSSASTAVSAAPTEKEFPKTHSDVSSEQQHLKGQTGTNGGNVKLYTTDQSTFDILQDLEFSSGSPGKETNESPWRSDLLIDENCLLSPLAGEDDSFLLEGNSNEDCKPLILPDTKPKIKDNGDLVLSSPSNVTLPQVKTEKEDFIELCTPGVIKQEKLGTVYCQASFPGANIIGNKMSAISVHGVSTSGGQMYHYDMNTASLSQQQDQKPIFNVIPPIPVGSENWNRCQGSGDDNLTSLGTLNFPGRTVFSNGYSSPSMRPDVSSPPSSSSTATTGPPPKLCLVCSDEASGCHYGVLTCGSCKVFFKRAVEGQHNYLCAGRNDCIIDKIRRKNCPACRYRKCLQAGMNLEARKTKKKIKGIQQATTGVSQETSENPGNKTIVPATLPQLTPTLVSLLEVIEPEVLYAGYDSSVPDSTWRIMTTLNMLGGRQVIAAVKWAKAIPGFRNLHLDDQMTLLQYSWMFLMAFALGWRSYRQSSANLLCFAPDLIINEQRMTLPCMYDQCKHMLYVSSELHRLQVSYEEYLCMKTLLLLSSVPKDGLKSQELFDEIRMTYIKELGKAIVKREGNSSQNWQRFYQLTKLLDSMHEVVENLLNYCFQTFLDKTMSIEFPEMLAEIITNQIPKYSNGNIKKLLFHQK
3',5'-cyclic-AMP phosphodiesterase 4B (Homo sapiens), sequence (Q07343 whole entry, looked up): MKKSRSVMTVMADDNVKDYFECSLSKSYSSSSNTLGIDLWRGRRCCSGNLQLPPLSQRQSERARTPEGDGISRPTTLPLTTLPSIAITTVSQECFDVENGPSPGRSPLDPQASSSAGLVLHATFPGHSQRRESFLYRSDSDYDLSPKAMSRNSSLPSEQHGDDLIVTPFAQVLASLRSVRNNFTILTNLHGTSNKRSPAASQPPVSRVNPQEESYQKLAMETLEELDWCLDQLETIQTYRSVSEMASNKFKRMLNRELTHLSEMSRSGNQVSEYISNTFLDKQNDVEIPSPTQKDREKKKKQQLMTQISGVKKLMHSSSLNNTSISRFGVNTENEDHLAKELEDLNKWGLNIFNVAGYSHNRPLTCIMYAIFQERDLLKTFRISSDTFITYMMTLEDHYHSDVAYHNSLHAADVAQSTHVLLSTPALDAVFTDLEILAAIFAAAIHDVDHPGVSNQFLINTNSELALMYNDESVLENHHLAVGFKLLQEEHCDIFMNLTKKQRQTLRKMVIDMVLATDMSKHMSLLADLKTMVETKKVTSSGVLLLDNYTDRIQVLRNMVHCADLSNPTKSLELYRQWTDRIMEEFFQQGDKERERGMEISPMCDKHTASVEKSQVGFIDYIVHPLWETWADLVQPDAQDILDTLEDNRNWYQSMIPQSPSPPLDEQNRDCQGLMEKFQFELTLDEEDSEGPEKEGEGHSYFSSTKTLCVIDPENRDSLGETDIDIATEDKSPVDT
Pyruvate kinase (Leishmania mexicana), sequence (Q27686 2-499 E452W): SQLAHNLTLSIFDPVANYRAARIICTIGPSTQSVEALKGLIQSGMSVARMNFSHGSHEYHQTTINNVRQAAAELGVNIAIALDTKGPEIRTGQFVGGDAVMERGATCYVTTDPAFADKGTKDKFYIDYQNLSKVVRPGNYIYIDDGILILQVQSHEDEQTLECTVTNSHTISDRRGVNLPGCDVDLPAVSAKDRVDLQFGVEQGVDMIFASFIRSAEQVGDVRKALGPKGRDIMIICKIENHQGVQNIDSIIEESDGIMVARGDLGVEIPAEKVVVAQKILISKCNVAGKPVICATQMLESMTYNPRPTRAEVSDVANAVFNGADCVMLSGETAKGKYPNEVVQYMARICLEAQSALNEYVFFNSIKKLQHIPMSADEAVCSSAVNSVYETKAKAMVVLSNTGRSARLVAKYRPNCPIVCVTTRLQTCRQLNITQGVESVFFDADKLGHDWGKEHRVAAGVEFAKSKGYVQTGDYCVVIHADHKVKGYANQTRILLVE
Cytochrome P450 3A4 (Homo sapiens), sequence (P08684 whole entry, looked up): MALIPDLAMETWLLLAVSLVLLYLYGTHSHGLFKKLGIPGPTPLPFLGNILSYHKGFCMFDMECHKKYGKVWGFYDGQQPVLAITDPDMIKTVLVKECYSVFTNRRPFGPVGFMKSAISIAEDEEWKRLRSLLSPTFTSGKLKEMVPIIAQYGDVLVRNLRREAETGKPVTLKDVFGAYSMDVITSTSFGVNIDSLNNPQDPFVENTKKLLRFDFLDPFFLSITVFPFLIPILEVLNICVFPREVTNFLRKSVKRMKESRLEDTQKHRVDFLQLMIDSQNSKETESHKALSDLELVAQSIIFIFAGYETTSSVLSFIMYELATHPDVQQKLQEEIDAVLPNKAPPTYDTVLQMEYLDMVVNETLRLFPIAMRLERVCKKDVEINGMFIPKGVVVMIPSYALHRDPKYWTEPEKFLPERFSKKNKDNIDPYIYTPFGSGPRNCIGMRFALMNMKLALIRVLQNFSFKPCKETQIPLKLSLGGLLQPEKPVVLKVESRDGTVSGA

CC(=O)[C@@H]1CC[C@H]2[C@H]3CC[C@H]4C[C@@H](O)CC[C@]4(C)[C@@H]3CC[C@]12C
inactive: activity change, negative = inhibition [1] 11.2% [at 38 µM] | activity change, negative = inhibition [3] -10.3% [at 38 µM] | activity, negative = inhibition [4] -25.9% [at 38 µM] | Potency [5] > 46 µM | Potency [6] | outcome [7] | outcome [8] | Potency [10] | Potency [11] | outcome [12] | outcome [13] | outcome [14] | outcome [15] | outcome [16] | outcome [17]
active: Potency [2] 10 µM | Potency [9] 2 µM

C[C@@]12CC[C@H]3[C@@H](CC=C4C[C@H](OS(=O)(=O)O)CC[C@]43C)[C@H]1CCC2=O
inactive: activity change, negative = inhibition [1] -6.95% [at 38 µM] | activity change, negative = inhibition [3] -0.252% [at 38 µM] | activity, negative = inhibition [4] -15.3% [at 38 µM] | Potency [5] > 46 µM | Potency [18] > 46 µM | Potency [6] | outcome [7] | outcome [8] | Potency [19] | outcome [20] | Potency [21] | Potency [11] | outcome [12] | outcome [13] | outcome [14] | outcome [15] | outcome [16] | outcome [17]

CO[C@@H]1CC=C2CCN3CCC4=C(CC(=O)OC4)[C@]23C1
inactive: activity change, negative = inhibition [1] 6.22% [at 38 µM] | activity change, negative = inhibition [3] -0.774% [at 38 µM] | activity, negative = inhibition [4] -4.68% [at 38 µM] | Potency [5] > 46 µM | Potency [18] > 46 µM | Potency [6] | outcome [7] | outcome [8] | Potency [10] | outcome [20] | Potency [11] | outcome [12] | outcome [13] | outcome [14] | outcome [15] | outcome [16] | outcome [17]

CC(C)N[C@@H](C)Cc1ccc(I)cc1
inactive: activity change, negative = inhibition [1] 17.5% [at 38 µM] | activity change, negative = inhibition [3] -29.8% [at 38 µM] | activity, negative = inhibition [4] -4.05% [at 38 µM] | Potency [5] > 46 µM | Potency [18] > 46 µM | Potency [6] | outcome [7] | outcome [8] | outcome [20] | outcome [12] | outcome [13] | outcome [14] | outcome [15] | outcome [16] | outcome [17]
active: Potency [2] 10 µM | Potency [21] 8.91 µM | Potency [11] 14.1 µM
